Experimental data: ChEMBL document CHEMBL1961873, “Compounds: GSK PKIS; Assays: Nanosyn kinase panel” (2012)

How the values were obtained:
[1] = target: RAF proto-oncogene serine/threonine-protein kinase (Homo sapiens) (UniProt P04049); settings: at 1 µM;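 note: values are the mean percent inhibition of CRAF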
[2] = target: T1, Interleukin-1 receptor-associated kinase 4 (Homo sapiens) (UniProt Q9NWZ3); settings: at 0.1 µM
T1 sequence (whole entry): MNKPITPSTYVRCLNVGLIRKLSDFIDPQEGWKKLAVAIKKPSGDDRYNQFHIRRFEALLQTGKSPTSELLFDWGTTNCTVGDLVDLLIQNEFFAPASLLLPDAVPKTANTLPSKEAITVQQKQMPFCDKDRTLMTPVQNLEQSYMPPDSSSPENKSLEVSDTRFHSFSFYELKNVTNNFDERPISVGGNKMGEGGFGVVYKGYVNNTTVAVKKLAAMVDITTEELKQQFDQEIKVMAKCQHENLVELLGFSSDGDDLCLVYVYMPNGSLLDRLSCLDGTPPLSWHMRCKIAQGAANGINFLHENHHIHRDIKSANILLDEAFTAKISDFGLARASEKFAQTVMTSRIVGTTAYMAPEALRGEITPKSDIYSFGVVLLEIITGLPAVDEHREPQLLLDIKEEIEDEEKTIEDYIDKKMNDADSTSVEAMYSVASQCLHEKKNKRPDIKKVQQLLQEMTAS

[3] = target: T1, Interleukin-1 receptor-associated kinase 4 (Homo sapiens); settings: at 1 µM
[4] = target: Leucine-rich repeat serine/threonine-protein kinase 2 (Homo sapiens) (UniProt Q5S007); settings: at 0.1 µM
Leucine-rich repeat serine/threonine-protein kinase 2 (Homo sapiens), sequence (Q5S007 whole entry): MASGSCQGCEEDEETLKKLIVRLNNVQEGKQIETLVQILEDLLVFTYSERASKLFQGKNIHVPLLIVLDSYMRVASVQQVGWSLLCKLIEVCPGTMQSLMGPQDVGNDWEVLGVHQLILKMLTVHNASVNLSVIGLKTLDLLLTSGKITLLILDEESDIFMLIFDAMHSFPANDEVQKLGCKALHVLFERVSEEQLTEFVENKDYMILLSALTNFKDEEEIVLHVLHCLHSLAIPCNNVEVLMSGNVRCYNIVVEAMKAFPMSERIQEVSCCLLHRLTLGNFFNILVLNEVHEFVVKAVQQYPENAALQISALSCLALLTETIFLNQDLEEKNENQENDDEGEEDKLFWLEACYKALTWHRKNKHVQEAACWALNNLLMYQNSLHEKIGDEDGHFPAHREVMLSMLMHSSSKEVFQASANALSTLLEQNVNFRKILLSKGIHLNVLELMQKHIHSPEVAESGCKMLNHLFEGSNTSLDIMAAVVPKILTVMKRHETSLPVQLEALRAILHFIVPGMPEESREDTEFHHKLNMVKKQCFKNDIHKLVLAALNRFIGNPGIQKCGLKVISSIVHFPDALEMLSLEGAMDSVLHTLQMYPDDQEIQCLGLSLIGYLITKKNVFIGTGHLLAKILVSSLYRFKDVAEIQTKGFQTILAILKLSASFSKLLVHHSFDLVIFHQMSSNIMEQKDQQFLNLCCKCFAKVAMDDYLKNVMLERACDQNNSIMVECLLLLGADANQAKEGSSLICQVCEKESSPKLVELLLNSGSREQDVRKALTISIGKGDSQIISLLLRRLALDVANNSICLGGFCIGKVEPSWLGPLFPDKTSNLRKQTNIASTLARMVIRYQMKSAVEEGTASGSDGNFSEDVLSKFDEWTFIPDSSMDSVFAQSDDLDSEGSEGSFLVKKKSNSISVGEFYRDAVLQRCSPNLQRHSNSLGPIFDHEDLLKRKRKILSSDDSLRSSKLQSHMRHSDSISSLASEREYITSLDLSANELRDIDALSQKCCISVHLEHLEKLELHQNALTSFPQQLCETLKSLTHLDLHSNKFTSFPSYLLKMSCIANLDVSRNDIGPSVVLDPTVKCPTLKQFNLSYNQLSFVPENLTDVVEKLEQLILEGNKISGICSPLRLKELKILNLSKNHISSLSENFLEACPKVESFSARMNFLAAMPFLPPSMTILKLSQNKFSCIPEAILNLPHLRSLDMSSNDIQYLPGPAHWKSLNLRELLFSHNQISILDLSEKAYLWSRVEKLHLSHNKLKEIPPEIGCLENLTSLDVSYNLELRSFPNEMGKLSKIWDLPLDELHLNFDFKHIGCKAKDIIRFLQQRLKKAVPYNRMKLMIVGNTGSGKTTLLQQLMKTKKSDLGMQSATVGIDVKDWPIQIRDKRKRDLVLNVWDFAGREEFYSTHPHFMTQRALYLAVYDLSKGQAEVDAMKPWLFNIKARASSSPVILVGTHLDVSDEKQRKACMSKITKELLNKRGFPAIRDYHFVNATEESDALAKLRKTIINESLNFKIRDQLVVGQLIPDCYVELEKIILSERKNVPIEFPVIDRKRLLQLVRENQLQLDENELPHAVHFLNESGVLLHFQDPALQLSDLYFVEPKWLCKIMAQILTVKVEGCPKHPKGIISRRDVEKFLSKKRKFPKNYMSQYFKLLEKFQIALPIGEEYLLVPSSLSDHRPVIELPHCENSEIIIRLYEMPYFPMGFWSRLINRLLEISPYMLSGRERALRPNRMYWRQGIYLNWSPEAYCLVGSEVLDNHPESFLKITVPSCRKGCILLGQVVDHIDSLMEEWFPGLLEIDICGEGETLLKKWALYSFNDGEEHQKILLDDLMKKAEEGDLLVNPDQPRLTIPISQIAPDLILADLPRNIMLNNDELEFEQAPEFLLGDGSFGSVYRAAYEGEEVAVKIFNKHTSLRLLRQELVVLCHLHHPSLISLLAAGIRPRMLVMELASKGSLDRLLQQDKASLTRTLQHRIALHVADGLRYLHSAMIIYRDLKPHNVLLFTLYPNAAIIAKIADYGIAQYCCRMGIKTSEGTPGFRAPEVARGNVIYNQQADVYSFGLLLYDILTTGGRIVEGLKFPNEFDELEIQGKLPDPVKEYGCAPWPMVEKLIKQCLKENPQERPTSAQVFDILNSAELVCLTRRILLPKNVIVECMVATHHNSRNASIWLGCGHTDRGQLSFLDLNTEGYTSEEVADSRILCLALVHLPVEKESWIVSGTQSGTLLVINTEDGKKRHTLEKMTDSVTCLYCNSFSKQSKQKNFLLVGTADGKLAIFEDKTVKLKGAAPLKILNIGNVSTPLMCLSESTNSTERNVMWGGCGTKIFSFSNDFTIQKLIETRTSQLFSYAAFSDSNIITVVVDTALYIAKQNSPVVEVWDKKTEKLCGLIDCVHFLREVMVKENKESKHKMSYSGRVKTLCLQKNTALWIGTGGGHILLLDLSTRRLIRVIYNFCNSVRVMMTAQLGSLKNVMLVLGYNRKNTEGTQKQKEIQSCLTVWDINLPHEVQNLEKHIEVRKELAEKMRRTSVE

[5] = target: Leucine-rich repeat serine/threonine-protein kinase 2 (Homo sapiens) (UniProt Q5S007); settings: at 1 µM
[6] = system: Leucine-rich repeat serine/threonine-protein kinase 2 (Homo sapiens), Q5S007 [G2019S]; settings: at 0.1 µM
Leucine-rich repeat serine/threonine-protein kinase 2 (Homo sapiens), Q5S007 [G2019S], sequence (Q5S007 whole entry G2019S): as the sequence (Q5S007 whole entry) above, with G2019S counted along it

[7] = system: Leucine-rich repeat serine/threonine-protein kinase 2 (Homo sapiens), Q5S007 [G2019S]; settings: at 1 µM

RAF proto-oncogene serine/threonine-protein kinase (Homo sapiens), sequence (P04049 whole entry): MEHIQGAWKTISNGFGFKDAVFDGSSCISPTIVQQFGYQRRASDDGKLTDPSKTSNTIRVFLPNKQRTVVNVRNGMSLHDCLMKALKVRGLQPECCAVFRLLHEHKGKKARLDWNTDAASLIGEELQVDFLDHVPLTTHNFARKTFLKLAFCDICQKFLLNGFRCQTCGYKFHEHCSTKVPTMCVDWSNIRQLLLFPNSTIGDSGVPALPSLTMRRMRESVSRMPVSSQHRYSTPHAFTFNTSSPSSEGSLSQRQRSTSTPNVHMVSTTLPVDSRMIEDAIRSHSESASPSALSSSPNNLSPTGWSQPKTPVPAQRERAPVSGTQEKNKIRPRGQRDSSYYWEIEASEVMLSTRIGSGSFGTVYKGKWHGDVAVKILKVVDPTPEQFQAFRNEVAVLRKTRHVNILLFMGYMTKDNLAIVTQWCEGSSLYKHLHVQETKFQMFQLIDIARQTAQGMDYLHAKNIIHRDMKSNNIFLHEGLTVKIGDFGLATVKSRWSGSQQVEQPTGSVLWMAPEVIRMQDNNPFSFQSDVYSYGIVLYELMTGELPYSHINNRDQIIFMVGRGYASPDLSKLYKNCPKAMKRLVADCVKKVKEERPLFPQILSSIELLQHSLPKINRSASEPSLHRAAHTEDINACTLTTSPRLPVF

Row | SMILES | inhibition [1] [%] | inhibition [2] [%] | inhibition [3] [%] | inhibition [4] [%] | inhibition [5] [%] | inhibition [6] [%] | inhibition [7] [%]
1 | CCc1ccc(Oc2nccc(-c3c(-c4ccc(F)cc4)ncn3C3CCNCC3)n2)cc1 | -0.51 | 2.21 | 2.52 | 0.68 | 6 | 3.1 | 6.63
2 | O=C(Nc1n[nH]c2cc(-c3ccccc3)ccc12)C1CC1 | 1.41 | 2.36 | 2.04 | 2.57 | 6.05 | 3.85 | 7.95
3 | C[C@@H](Oc1cc(-n2cnc3ccc(OCC4CCN(C)CC4)cc32)sc1C(N)=O)c1ccccc1Cl | 8.07 | 2.66 | 6.25 | 8.16 | 17.3 | 11.1 | 33.5
4 | NS(=O)(=O)c1ccc(Nc2cc(-c3ccc(O)c(F)c3)n[nH]2)cc1 | 0.94 | 3.6 | -1.08 | 1.51 | 13.2 | 4.54 | 29.7
5 | O=C(NCC1CC1)c1ccc(-c2cccc(C(=O)NC3CC3)c2)cc1 | 7.69 | -3.46 | 0.85 | 3.26 | 6.31 | 1.46 | 5.03
6 | NS(=O)(=O)c1ccc(N/N=C2\C(=O)Nc3ccc(-c4cnco4)cc32)cc1 | -0.01 | 0.31 | 1.08 | 9.37 | 52.5 | 32.2 | 55.8
7 | COc1ccc2cc(-c3c(-c4ccncc4)nc(-c4ccc([S+](C)[O-])cc4C)n3C)ccc2c1 (configuration not stated) | 2.82 | -4.88 | -0.25 | -0.88 | 0.64 | 0.88 | 4.04
8 | CN(c1ccc(NC(=O)Nc2c(Cl)cccc2Cl)cc1)c1ccnc(Nc2cccc(CS(C)(=O)=O)c2)n1 | 1.82 | 0.17 | 1.26 | 12.2 | 15.4 | 9.38 | 20.4
9 | CCS(=O)(=O)c1ccc(OC)c(Nc2ncc(-c3cccc(-c4ccccc4F)c3)o2)c1 | -8.29 | 1.45 | 0.38 | 1.95 | 11.6 | 4.86 | 19.5
10 | CS(=O)(=O)CCNCc1ccc(-c2ccc3ncnc(Nc4ccc(OCc5ccccc5)c(Br)c4)c3c2)o1 | 3.63 | 0.92 | 1.52 | -4.59 | -6.11 | -1.19 | -0.13
11 | CN1CCN(CCCNc2nc3ccc(Oc4ccc(NC(=O)Nc5cc(C(F)(F)F)ccc5F)cc4)cc3[nH]2)CC1 | -5.93 | -3.98 | 1.11 | 0.2 | 9.72 | 0.21 | 4.43
12 | COc1cc(Nc2ncc3c(C)nc(-c4cccc(Oc5ccccc5)c4)n3n2)cc(OC)c1OC | -0.45 | -1.6 | 0.83 | 11.7 | 18.3 | 13.8 | 47.3
13 | COc1ccc2ncn(-c3cc(O[C@H](C)c4ccccc4Cl)c(C(N)=O)s3)c2c1 | 0.5 | 1.46 | 1.82 | -2.19 | 9.87 | 2.01 | 20.2
14 | CCc1nccc2c1nc(-c1nonc1N)n2CC | -5.16 | 2.27 | -1.82 | 0.68 | 2.47 | 0.78 | 2.99
15 | NC(=O)c1cc(-c2ccc(F)cc2)cc(-c2ccncc2)c1N | 8.69 | 2.99 | 1.61 | 0.64 | 0.67 | 0.41 | 0.77
16 | COC(=O)Nc1nc2ccc(Sc3ccc(NC(=O)Nc4cc(C(F)(F)F)ccc4F)cc3)cc2[nH]1 | 50 | -0.12 | 0.72 | 0.83 | 9.98 | 0.3 | 4.85
17 | CN(C)c1ccc2c(c1)/C(=C/Nc1ccc(S(N)(=O)=O)cc1)C(=O)N2 | -6.53 | 2.88 | 0.86 | 5.77 | 16.7 | 7.03 | 36.4

Row | SMILES | inhibition [1] [%] | inhibition [2] [%] | inhibition [3] [%] | inhibition [4] [%] | inhibition [5] [%] | inhibition [6] [%] | inhibition [7] [%]
18 | COc1ccc2cc(-c3c(-c4ccncc4)nc(-c4ccc(S(C)(=O)=O)cc4C)n3C)ccc2c1 | 2.24 | 3.69 | 2.09 | 1.75 | 6.91 | 2.55 | 10.2
19 | COc1cc(Nc2ncc3c(C)nc(-c4cccc(C(F)(F)F)c4)n3n2)cc(OC)c1OC | -2.3 | -2.83 | 1.37 | 8.04 | 17.4 | 11.1 | 39.6
20 | COc1ccc(-c2ccc3c(NC(=O)C4CC4)n[nH]c3n2)cc1 |  | 2.75 | 0.45 | 1.6 | 5.11 | 2.17 | 3.39
21 | COc1cc(C)c(N(C)C(=O)CN(C)C)cc1Nc1nc(Nc2cccc(F)c2C(N)=O)c2cc[nH]c2n1 | -0.93 | -1.54 | 1.55 | 20.4 | 18.8 | 45.5 | 57.7
22 | Fc1ccc(-c2ncn(C3CCNCC3)c2-c2ccnc(Oc3ccc(F)c(F)c3)n2)cc1 | -0.68 | 1.33 | 1.17 | -3.16 | -4.05 | 0.63 | 2.39
23 | CCS(=O)(=O)c1ccc(OC)c(Nc2ncc(-c3ccccc3Cl)o2)c1 | -2.68 | -1.05 | 3.5 | 2.06 | 10.3 | 1.06 | 13.4
24 | O=C1Nc2ccc(I)cc2C1=Cc1cc(Br)c(O)c(Br)c1 | 11.3 | 1.47 | 2.1 | 19.2 | 71.9 | 37.4 | 78
25 | CN(C)CCCNc1nccc(-c2c(-c3ccc(F)cc3)nn3cc(C(F)(F)F)ccc23)n1 | 0.11 | -2.77 | 1.66 | -2 | 1.95 | -0.33 | 2.73
26 | COc1cccc(-n2cnc3c(N/N=C/c4ccncc4)ncnc32)c1 | -4.3 | -2.35 | 0.01 | -1.76 | 7.17 | 0.11 | 18.1
27 | C[C@@H](Oc1cc(-n2cnc3ccc(OC4CCN(C)CC4)cc32)sc1C(N)=O)c1ccccc1Cl | 0.92 | 1.54 | 3.69 | -3.8 | 6.57 | -1.8 | 13.5
28 | O=C(Nc1n[nH]c2nc(-c3ccc(O)cc3)c(Br)cc12)C1CC1 | 3.99 | 3.81 | 3.24 | 5.19 | 14.1 | 6.34 | 22.4
29 | FC(F)(F)c1cccc(Nc2nccc(-c3cnn4nc(-c5ccccc5)ccc34)n2)c1 | -0.15 | 0.01 | 0.27 | 2 | -0.41 | 2.35 | 4.67
30 | CCc1cccc(CC)c1/C=C/c1cncc(C(=O)NC)c1 | -1.79 | -3.49 | 1.51 | 3.05 | 4.51 | 2.33 | 7.93
31 | COc1cccc(/C=N/Nc2ncnc3c2cnn3-c2cccc(OC)c2)c1 | -1.82 | 1.63 | 2.48 | -1.62 | 0.55 | 0.17 | 5.07
32 | Cc1ccc(C(=O)NC(C)C)cc1-c1ccc(C(=O)NCC2CC2)cc1 | -1.23 | -1.36 | -0.58 | -0.57 | -1.69 | 0.59 | 2.07
33 | CCN(CC)Cc1ccc(Nc2nccc(-c3cnn4ncccc34)n2)cc1 | 1.56 | 1.17 | 3.85 | -6.19 | 8.65 | 0.1 | 19
34 | NC(=O)c1cc(-c2ccncc2)cc(-c2ccccc2)c1N | -6.49 | 2.85 | 2.52 | 3.59 | 8.2 | 4.3 | 12.3
